Inconclusive results are not listed. Where a call stands in place of a potency, no number is given. A number with no mark means an inactive call. Calls of active or inactive are those of the source. Calls follow the shape of the dose curve; as a rule, active = well fitted inhibition curve with a large enough effect; inconclusive = small, poorly fitted or top-dose-only effect; inactive = no such curve, though single readings can be large or run the other way.
test: Primary fluorescence-based thiol-reactive (MSTI) qHTS assay for identification of artifact compounds. (AID 1845221); details: MSTI thiol-reactivity probe, 1 h; series mostly up to 53.8 µM; also: nearly all actives have a fitted effect of over 65% in size;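 as to activity change, negative = thiol reactive: thiol-reactive compounds lower the probe fluorescence signal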
How it was run: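 Curve-fitted percent inhibition (4-parameter Hill) derived from fluorescence, Ex 525/Em 598 nm, scaled with Acetyl-MSTI and MSTI; 1 h incubation at room temperature.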
Potency is read from the fitted curve at half-maximal effect.

| Structure (SMILES) | Potency | activity change, negative = thiol reactive |
| --- | --- | --- |
| COc1cc(/C=C2\CC[C@H]3COC[C@@H](c4cc(F)c(F)c(F)c4)N3C2=O)ccc1-n1cnc(C)c1 | inactive | – |
| CNC(=O)c1cc(Oc2ccc(NC(=O)c3cccc(C(F)(F)F)c3)cc2)ccn1 | inactive | – |
| COc1cccc(OCCCN)c1-c1cc(Nc2cnc(C#N)cn2)n[nH]1 | inactive | – |
| COC(=O)C[C@H]1C(C)(C)[C@H](OC(=O)c2ccccc2)C2CC3=C4CC(=O)O[C@@H](c5ccoc5)[C@]4(C)CCC3[C@@]1(C)C2=O (some centres undefined) | inactive | – |
| OC[C@H]1O[C@@H](OC/C=C/c2ccc(O)cc2)[C@H](O)[C@@H](O)[C@@H]1O | inactive | – |
| CC(C)(CO)c1cc2cc(NC(=O)C3(c4ccc5c(c4)OC(F)(F)O5)CC3)c(F)cc2n1CC(O)CO (centres undefined) | inactive | – |
| C/C=C(\C)C(=O)O[C@H]1C[C@](C)(O)[C@H]2CC=C(C)[C@H]2[C@@H]2OC(=O)[C@H](C)[C@H]21 | inactive | – |
| Nc1nc(OCc2cc(Br)cs2)c2[nH]cnc2n1 | inactive | – |
| CC(C)(Cc1ccccc1)NCC(O)c1ccc(O)c(NS(C)(=O)=O)c1 (centres undefined) | inactive | – |
| C=C1CCCC2(C)CCC(C(C)(C)OC3OC(C)C(O)C(O)C3OC(=O)/C(C)=C\C)CC12 (centres undefined) | inactive | – |
| C=C1C(=O)OC2/C=C(\COC(C)=O)CC/C=C(\C=O)CC(OC(=O)CC(C)C)C12 (centres undefined) | inactive | – |
| NC(=O)c1nc(Nc2ccccc2)sc1NC(=O)C1CCCCC1 | 1.68 µM (active) | – |
| CNCc1cc(-c2ccccc2F)n(S(=O)(=O)c2cccnc2)c1 | inactive | – |
| O=C(CNC(=O)c1cccc(C(F)(F)F)c1)N[C@@H]1CCN(Cc2ccc(Cl)cc2)C1 | inactive | – |
| CCCNCCc1ccc(NS(=O)(=O)c2ccc(OC(F)(F)F)cc2)cc1 | inactive | – |
| CCOC(=O)CCNc1cc(N2CCc3ccccc3CC2)nc(-c2cccnc2)n1 | inactive | – |
| NC(=O)CCCSc1nc(N)nc(-c2c(Cl)cc3c4c(cccc24)COC3)n1 | inactive | – |
| C1=Cc2ccccc2C(=C2CCN(CCCCc3nn[nH]n3)CC2)c2ccccc21 | inactive | – |
| C/C=C(/C)C(=O)O[C@H]1[C@H](OC(=O)/C(C)=C\C)[C@@]23C(CC1(C)C)[C@]1(CCC4[C@@]5(C)CC[C@H](O[C@@H]6O[C@H](C(=O)O)[C@@H](O)[C@H](O[C@@H]7O[C@H](CO)[C@H](O)[C@H](O)[C@H]7O[C@@H]7O[C@@H](C)[C@H](O)[C@@H](O)[C@H]7O[C@@H]7OC[C@@H](O)[C@H](O)[C@H]7O)[C@H]6O[C@@H]6O[C@H](CO)[C@H](O)[C@H](O)[C@H]6O)C(C)(C)C5CC[C@@]4(C)[C@]1(C)C[C@H]2O)O[C@H]3O (some centres undefined) | – | 718% [at 11.5 µM] |
| O=C(NCc1ccccc1-c1ccccc1C(=O)NCCc1ccccn1)OCc1ccccc1 | inactive | – |

| Structure (SMILES) | Potency | activity change, negative = thiol reactive |
| --- | --- | --- |
| O=C(NCCCc1ccccc1)C1CCC(CNS(=O)(=O)c2cccc3nsnc23)CC1 (centres undefined) | inactive | – |
| COc1cc(OC)c2c(=O)[nH]c(-c3cc(C)c(OCCO)c(C)c3)nc2c1 | inactive | – |
| CC(C)(O)c1ccn2c(-c3ccc(F)c(-c4ccc(F)cc4C#N)c3)cnc2c1F | inactive | – |
| C=CC(=O)N1CC(N2CCN(C(=O)CNc3cc(C4CC4)c(Cl)cc3O)CC2)C1 | 2.67 µM (active) | – |
| COc1ccc(NC(=O)C2C[C@H](C)CC[C@H]2C(C)C)cc1 (some centres undefined) | inactive | – |
| Fc1ccc(-c2nc(C3CCNCC3)sc2-c2ccnc(NC3CC3)n2)cc1 | inactive | – |
| O=C(Nc1ccc(-n2nc(C(F)(F)F)cc2C(F)(F)F)cc1)c1ccncc1F | inactive | – |
| CC(=O)NC(C)c1cnc(-c2cnc(Oc3ccc(OC(C)C)cc3)s2)s1 (centres undefined) | inactive | – |
| C=C1C(=O)OC2CC3(C)C(O)C(=O)C=C(C)C3CC12 (centres undefined) | 2.67 µM (active) | – |
| CC(=O)NCc1cccc(OC[C@@H](O)CNCCc2ccc(NS(=O)(=O)c3ccccc3)cc2)c1 | inactive | – |
| Cc1c(C(=O)Nc2ccc(N3CCC(N4CCOCC4)CC3)c(C#N)c2)cnn1-c1ccc(Cl)cc1 | inactive | – |
| CC(=O)O[C@@H]1CC[C@@]2(C)C(CC[C@]3(C)C2[C@H](O)C=C2[C@H]4[C@@H](C)[C@H](C)CC[C@]4(C)CC[C@]23C)[C@@]1(C)C(=O)O (some centres undefined) | inactive | – |
| CCn1c(-c2nonc2N)nc2c(C#CCO)ncc(OCCCN)c21 | inactive | – |
| C[C@@H]1O[C@@H](O[C@H]2[C@@H](OC(=O)[C@]34CCC(C)(C)CC3C3=CCC5[C@@]6(C)C[C@H](O)[C@H](O[C@@H]7O[C@H](CO)[C@@H](O)[C@H](O)[C@H]7O[C@@H]7OC[C@@H](O)[C@H](O)[C@H]7O)[C@@](C)(C(=O)O)C6CC[C@@]5(C)[C@]3(C)CC4)OC[C@H](O)[C@@H]2O)[C@H](O)[C@H](O)[C@H]1O[C@@H]1OC[C@@H](O)[C@H](O)[C@H]1O (some centres undefined) | – | 151% [at 11.5 µM] |
| COc1ccc(S(=O)(=O)n2cnc3cc(C)c(C)cc32)cc1 | inactive | – |
| CC(=O)C1=CCC2C3CC=C4CC(O)CC(O)C4(C)C3C(O)CC12C (centres undefined) | inactive | – |
| CC(C)C[C@@H]1NC(=O)[C@@H](Cc2ccccc2)NC(=O)C(CCCCCC(=O)C2CO2)NC(=O)[C@@H]2CCCCN2C1=O (some centres undefined) | inactive | – |
| C=C1CC[C@@H](O)[C@]2(C)C[C@H]3OC(=O)C(=C)[C@H]3CC12 (some centres undefined) | inactive | – |
| CC1CCCC(O)CCC/C=C/c2cc(OS(=O)(=O)O)cc(O)c2C(=O)O1 (centres undefined) | inactive | – |
